# The emibetuzumab library of Makowski et al. (2022)
# This is one part of the list. The true hit rate is not given.
# B1: VH:VL chains; a variant is named by its letters at X, in order (parent)
# chain 1: QVQLVQSGAEVKKPGASVKVSCKASGYTFTDYXMHWVRQAPGQGLEWMGXVNPNXXXTTYNQKFEGRVTMTTDTSTSTAYMELRSLRSDDTAVYYCARXNXLDXWGQGTTVTVSS
# chain 2: DIQMTQSPSSLSASVGDRVTITCSVSSSVSSIYLHWYQQKPGKAPKLLIYSTSNLASGVPSRFSGSGSGTDFTLTISSLQPEDFATYYCQVYSGYPLTFGGGTKVEIK
# Variants of: B1
# Test: yeast display scFab, FACS + sequencing
# Conditions: with MET
# Procedure, shortened: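 A heavy-chain CDR mutant scFab library on yeast was enriched magnetically with HGFR-Fc-coated Protein A beads for two rounds and then by FACS after labelling with 1 nM HGFR-Fc and anti-Myc in PBSB with 1% milk for 3 h at room temperature, gating the top 50% antigen-positive cells. Antigen binding was judged positive if a sequence turned up in both antigen-positive deep-sequencing samples and negative if it turned up only in the input.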
row,Variant,antigen binding call
1,VTGGGDGA,no binding
2,YEGGADVA,no binding
3,YRGGASAA,binds
4,YRGGGSAA,binds
5,YRGGAAAA,binds
6,DAGGAAAA,no binding
7,DAGGAAVA,no binding
8,VRGGGSAA,binds
9,YRGRGSAF,binds
10,VEGGGSSA,no binding
11,VEGGGDAA,no binding
12,DTKAASSA,no binding
13,SEGGSAAY,no binding
14,DEGGTDGV,no binding
15,DEGGTAAA,no binding
16,YRGGTAAA,binds
17,YEERTAAA,no binding
18,VREGSSAA,no binding
19,VRGRSSAA,binds
20,YRGRTAAA,binds
21,YRTRDVGF,no binding
22,YRAGGVGF,binds
23,YRGRGYGS,binds
24,YRAGGYGF,binds
25,YRGRGYVS,binds

row,Variant,antigen binding call
1,DKTGDDVF,no binding
2,SEKKDYSA,no binding
3,DGGGGYWF,no binding
4,YRGRGYGF,binds
5,YEGGGYSF,no binding
6,YRGRGYGA,binds
7,YTGGDDGF,no binding
8,DRGGGDGV,no binding
9,YRGGGYGF,no binding
10,YRGGGDGF,binds
11,SETGADVA,no binding
12,VTGTGSLD,no binding
13,YTGRGSGV,binds
14,YTGTSSLD,no binding
15,YTGRGSLD,binds
16,DTGRGSGV,no binding
17,FTGRGAGV,no binding
18,DRAGDDSA,no binding
19,YRAGGASA,binds
20,YRARSASA,binds
21,YRAGGDSA,binds
22,YRARGASA,binds
23,VEGTGVGD,no binding
24,DAGKGAVY,no binding
25,STTGGDGV,no binding

row,Variant,antigen binding call
1,FAKTDAGF chain 1 G108D,no binding
2,SGRGNAGD,no binding
3,FKGEGAAD,no binding
4,YATKGFGD,no binding
5,YRAKGAAD,binds
6,FTAGGAAD,no binding
7,YRTKGAAD,binds
8,FRTKGAAD,binds
9,FRGEGAAD,binds
10,ATGGGYVA,no binding
11,YKRAAYGD,no binding
12,YKRGSAGD,binds
13,YRRGAAGD,binds
14,YTRGAASD,no binding
15,YKRGAAGD,binds
16,FEKGSDVA,no binding
17,VETEGDVY,no binding
18,FTGEDDVY,no binding
19,DAGGGSSS,no binding
20,YKGKGSVS,binds
21,VEGGTAGS,no binding
22,DKEGGSSS,no binding
23,YKGKGAGS,binds
24,YKGGGAGS,binds
25,YKGKGYVD,no binding

row,Variant,antigen binding call
1,YKGRSSSS,binds
2,DEGGGAGS,no binding
3,YEKEDYLA chain 1 G108D,no binding
4,FAKEGDGD,no binding
5,YARGGAGA,no binding
6,YKGKGSGA,binds
7,YKGKGSSS,binds
8,YKRGGAGS,binds
9,YTGTGSGA,no binding
10,VKAGGDGS,no binding
11,YKGKGSGS,binds
12,DTAESDLD,no binding
13,SEARSSWV,no binding
14,AKGRAAAS chain 1 D103N,no binding
15,VKGRADGS,no binding
16,YKGKGAWS,binds
17,YKGRAAGS,binds
18,DKEGGDAV,no binding
19,FEKEGDAA,no binding
20,YRARGSGV,binds
21,YTERGFGV,no binding
22,YRARGVGV,binds
23,YTARDVGV,no binding
24,YRARGYGV,binds
25,YRARGFGV,binds

row,Variant,antigen binding call
1,YRARGDGV,binds
2,YRARSAWV,binds
3,YRARGAWV,binds
4,YAAGGDGV,no binding
5,YRARGAGV,binds
6,YRAETDGV,no binding
7,SEEGTAGD,no binding
8,YAKGDYSV,no binding
9,SETTDSLD,no binding
10,AAEGDAAD,no binding
11,AGGRGDVD,no binding
12,ARGRGAAS,binds
13,ARGRGAAD,binds
14,SGGRTYGV,no binding
15,YTETGDSV,no binding
16,YRGGDDSV,no binding
17,YTGGGDGV,no binding
18,YEGGGDWV,no binding
19,YRGGGDSV,binds
20,YRGGGDWV,binds
21,YRGRGDSV,binds
22,VRGGGDWV,no binding
23,SETKGDWA,no binding
24,VTTKSDAV,no binding
25,DEKGGSSA,no binding

row,Variant,antigen binding call
1,DTTRGAVA,no binding
2,FRAGGAWY,binds
3,YRRGDAWY,binds
4,DRRGDAVY,no binding
5,FRRGGAWY,binds
6,FRKRGAWY,binds
7,YAGGGDGA,no binding
8,FRTKAAVY,no binding
9,FTKGSAGY,no binding
10,FRAGGAVY,binds
11,FRRRGAWY,binds
12,YRRGGAWY,binds
13,FRRGGAGY,binds
14,FRGEAVVY,no binding
15,VAGGDDGA,no binding
16,FGGENDGD,no binding
17,VRKRGSSS,binds
18,VGGTSSSS,no binding
19,VRTRGSSS,binds
20,DETGNVWF,no binding
21,VTGEDDAA,no binding
22,DAGGADVA,no binding
23,YRAGSAAD,binds
24,YRAGDAAD,binds
25,YREGDAAD,no binding

row,Variant,antigen binding call
1,YRARSALD,binds
2,YAARAALD,no binding
3,YRARSAAD,binds
4,DAGGGYSV,no binding
5,DKEGGSSA,no binding
6,DKTGNDVV,no binding
7,AATRNVGV,no binding
8,YRARSAVD,binds
9,YAARAAVD,no binding
10,VGGTSDGV,no binding
11,YKGRDAWD,binds
12,YKGRDAGD,binds
13,YKGRDASD,no binding
14,YKGRDALD,binds
15,YKGRDDVA,no binding
16,DKGRSAGD,no binding
17,SGKKAVWV,no binding
18,VEAGDDVY,no binding
19,VTGANDWV,no binding
20,SKGRSDVV,no binding
21,VTGEDAGA,no binding
22,VRERGVGV,no binding
23,YRERGSAV,binds
24,VRERGSAV,binds
25,YRERGAAV,binds

row,Variant,antigen binding call
1,VRERGDLV,no binding
2,DTERGSLV,no binding
3,FRERGSAV,binds
4,VTGEADAS,no binding
5,DATGGDVA,no binding
6,DAGGAAAV,no binding
7,VEEEGDGA,no binding
8,YKGKGAWY,binds
9,YRGKDAWY,binds
10,FKGKGAWY,binds
11,VKEKGAWY,no binding
12,YRGKGAWY,binds
13,AKGGAAVY,no binding
14,AETKGALD,no binding
15,YRGKDAWS,binds
16,YRGKDAAY,binds
17,SKAGDAWY,no binding
18,YAGKTAWS,no binding
19,YRGKGAGY,binds
20,SKGKGAWY,binds
21,SEARSDAV,no binding
22,FRAGGSLY,binds
23,YRKKGALY,binds
24,DRAGDDLY,no binding
25,YRRRGSLY,binds

row,Variant,antigen binding call
1,FRRRGSLY,binds
2,VAGTGDWV,no binding
3,DKREADGA,no binding
4,VEERDAGD,no binding
5,VTEGDAGA,no binding
6,SKTRAFVA,no binding
7,SRGGGVGY,no binding
8,SRAGGSLY,binds
9,YRRRGALY,binds
10,SREAAAVY,no binding
11,DAERDSGV,no binding
12,VRARGAWF,binds
13,YRARGAWF,binds
14,YRARDDVF,no binding
15,VRTEDDWF,no binding
16,YRTGDDVF,no binding
17,VRGGDDWF,no binding
18,YRARSDVF,binds
19,YRARGAGF,binds
